LmPK inh: blocks Leishmania mexicana pyruvate kinase activity; Q27686; purified LmPK, Kinase-Glo ATP luminescence, 1 h; Potency, µM (doses to about 57.5 µM), without a hit: top-dose activity change, negative = inhibition, actives largely listed as inhibitors; hit rate 0.37% among 290,000; further: on the % scale 0 is the no-effect control and ±100 the full control effect
Target sequence (Q27686 whole entry, looked up): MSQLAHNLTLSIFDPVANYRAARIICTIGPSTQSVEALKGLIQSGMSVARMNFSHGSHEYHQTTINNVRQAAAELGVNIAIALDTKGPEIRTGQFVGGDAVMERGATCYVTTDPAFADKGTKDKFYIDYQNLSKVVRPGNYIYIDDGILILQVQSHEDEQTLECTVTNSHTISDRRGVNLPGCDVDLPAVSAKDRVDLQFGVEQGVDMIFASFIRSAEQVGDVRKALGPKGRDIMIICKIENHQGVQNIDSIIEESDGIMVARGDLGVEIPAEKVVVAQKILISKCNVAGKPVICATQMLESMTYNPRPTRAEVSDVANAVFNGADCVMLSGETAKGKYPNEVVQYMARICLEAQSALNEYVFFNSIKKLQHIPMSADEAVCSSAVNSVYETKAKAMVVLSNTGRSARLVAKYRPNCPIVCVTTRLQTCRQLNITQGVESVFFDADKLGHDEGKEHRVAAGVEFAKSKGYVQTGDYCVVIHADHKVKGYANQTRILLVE
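0.1 nM LmPK, 0.5 mM PEP, 0.1 mM ADP; 50 mM imidazole pH 7.2, 7 mM MgCl2, 50 mM KCl; 1 h RT. Kinase-Glo luminescence readout, normalized to no-enzyme (full inhibition) and uninhibited wells.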
Sm TGR block: inhibitors of Schistosoma mansoni thioredoxin glutathione reductase | purified TGR, DTNB reduction, TNB absorbance 405 nm | hit rate 3% among 360,000 | AID 485364 | Q962Y6 | Potency, µM (top dose mostly 114 µM), inactives show at the highest dose activity change, negative = inhibition, actives largely listed as inhibitors; further: on the % scale 0 is the no-effect control and ±100 the full control effect; nearly all actives have a fitted effect of over 60% in size
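Kinetic colorimetric format: TGR-catalysed, NADPH-driven DTNB reduction monitored via TNB absorbance. Enzyme dispensed at 20 nM; compound exposure 15 min at room temperature before reaction start.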
RE007 growth inh: less growth of the S. pombe RE007 Vpr strain; S. pombe RE007 Vpr strain, BacTiter-Glo ATP luminescence, 24 h; Potency, µM (series often up to 92.2 µM), inactives show at the top dose activity change, negative = less growth, most hits filed as inhibitors; hit rate 0.21% among 360,000; AID 651644; active means well fitted falling curve with a large enough effect; inconclusive means small, poorly fitted or top-dose-only effect; inactive means no such curve, though single readings can be large or run the other way; further: on the % scale 0 is the no-effect control and ±100 the full control effect; nearly all actives have a fitted effect of over 50% in size
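Fission yeast RE007 carrying one integrated HIV-1 vpr copy, seeded at OD 0.01 in PMG+AL medium with 23 nL pinned compound. Grown 24 h at 30 degrees; viability read by BacTiter-Glo luminescence after 5 min.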
NS1 function inh: inhibitors of influenza NS1 protein function; Potency, µM (titrated, usually from 46.1 µM), for the others: top-dose activity, positive = more growth; hit rate 0.4% among 270,000; AID 2326; calls by dose curve; further: actives are rising curves; nearly all actives have a fitted effect of over 50% in size
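Recovery from NS1-induced slow growth read by OD600 in budding yeast switched to galactose assay medium (pH 6.0, -URA) at 1:100 dilution. Compound 23 nl per well; the matching strain lacking NS1 serves as control.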
FBPA Giardia inh: Giardia lamblia aldolase inhibition; purified Giardia FBPA; AID 2451; A8B2U2; hit rate 0.71% among 290,000; Potency, µM (highest dose often 59.6 µM), inactives show top-dose activity, negative = inhibition, usual class: inhibitors; further: on the % scale 0 is the no-effect control and ±100 the full control effect; nearly all actives have a fitted effect of over 55% in size
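40 nM FBPA preincubated 10 min at RT with compound (up to 57.5 uM final), then substrate plus GAPDH/TPI/NAD/arsenate coupling and diaphorase/resazurin added. Fluorescence read after 20 min at RT, 525/598 nm.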
TbPYK inhibitor: inhibitors of Trypanosoma brucei pyruvate kinase; Q57TT1; TbPYK enzyme, Kinase-Glo Plus ATP luminescence, 45 min; Potency, µM (highest dose often 76.8 µM), for inactives: at the top dose activity, negative = inhibition, actives largely listed as inhibitors; hit rate 0.12% among 410,000; further: on the % scale 0 is the no-effect control and ±100 the full control effect; nearly all actives have a fitted effect of over 50% in size
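Luminescent Kinase-Glo Plus end-point after 45 min room-temperature reaction of T. brucei pyruvate kinase started with 130 uM ADP (final). Buffer TEA 50 mM pH 7.2 with KCl, MgCl2, BSA, Tween-20; titration-based qHTS with fitted concentration-effect curves.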
An asterisk follows results filed as active; ? = inconclusive; · = not tested or not shown; [ ] = dose if it differs, or a comment. Rows were chosen to be rich in hits. Some 3.5% of all compounds tested hit in one or more screens of this group. Unless noted, the call rests on the fitted dose curve; in most records, active means well fitted curve in the direction sought with a large enough effect; inconclusive means small, poorly fitted or top-dose-only effect, or another doubt; inactive means no such curve, though single readings can be large; an effect the other way counts as inactive or inconclusive. Potency means the concentration at half of the fitted maximal effect.

SMILES | LmPK inh | Sm TGR block | RE007 growth inh | NS1 function inh | FBPA Giardia inh | TbPYK inhibitor
CCOC(=O)c1c(C)oc2nc(C)nc(NCc3ccc(F)cc3)c12 | · | 1% | · | · | · | -8%
O=C(/C=C/c1ccc(-c2ccc(F)cc2)o1)N1CCCC1 | 0% | 35µM* | -19% | · | 3% | -3%
CC[C@]1(c2ccccc2)C(=O)N(C(=O)OC)N1C(=O)OC | -3% | 2.2µM* | 3% | 0% | -11% | 8%
Cc1nn(-c2ccccc2)c2c1C(c1ccccc1)C(C#N)=C(N)O2 (stereo not given) | -2% | -14% | -13% | -16% | -8% | -1%
C=C(C(C)=O)C(O)c1ccccc1 (stereo not given) | · | · | · | · | 1% | ·
CCCCCCCCSc1nnc(/N=C/N(C)C)s1 | -2% | -4% | 14% | -3% | 6% | 2%
N/C(=N\OC(=O)c1ccc(F)cc1)c1nonc1N | 14µM* | 7% | ? | 9% | 2% | ?
COc1ccc(S(=O)(=O)NCc2ccco2)cc1-c1nnc2c3ccccc3c(C)nn12 | -5% | 56µM* | 51% | -4% | -4% | 4%
COc1ccc(CCNC(=S)NC(=O)c2ccccc2)cc1OC | 4% | 50µM* | 8% | -7% | -2% | 0%
O=C(O)c1[nH]c(=O)[nH]c(=O)c1CN1CCCCC1 | · | · | · | -4% | · | ·
Cn1c(=O)c2c(nc3n2CC(O)CN3c2ccc(O)cc2)n(C)c1=O (stereo not given) | -2% | 20µM* | 17% | 1% | 3% | 6%
CCc1ccc(OCc2ccccc2C(=O)Nc2ccc3nc(C)cc(N)c3c2)cc1 | · | · | · | · | 1% | ·
N/N=C(/Cc1nc2ccccc2[nH]1)c1ccc([N+](=O)[O-])cc1 | -4% | -11% | 13µM* | · | -4% | 4%
Cc1ccc(N2C(=O)C(Cl)=C(Nc3c(C)n(C)n(-c4ccccc4)c3=O)C2=O)cc1 | 1% | 8.9µM* | -7% | -42% | 4% | -11%
Cc1nc(Oc2ccccc2)c2ccccc2n1 | -1% | 5% | -13% | -3% | 3% | 4%
CC(C)=NOC[C@@H](O)COCc1ccco1 | · | · | · | · | 1%[12.9 µM] | ·
CCOc1ccc(N2C(=O)C3C(c4ccccc4F)NN(C(=O)c4ccc(C)cc4)C3C2=O)cc1 (stereo not given) | 1% | 50µM* | 5% | 5% | -4% | 3%
COc1ccc(-c2nc(CS(=O)CC(=O)NC3CCCC3)c(C)o2)cc1 (stereo not given) | -5% | ? | 1% | 13% | -9% | -9%
CCCC(=O)C1=C(O)C(C(=O)OC)C(C)(C)CC1=Nc1ccccc1 (stereo not given) | -8% | 2% | 14% | -43% | 7% | -11%
CC(=O)Nc1cccc(NC(=O)c2c(-c3ccccc3)c(-c3ccccc3)nn(C)c2=O)c1 | · | -3% | · | · | · | -2%
O=C(O)CSC1CC(=O)N(c2ccc(Br)cc2)C1=O (stereo not given) | 5% | 45µM* | ? | -6% | 7% | -19%
COc1ccccc1NC(=O)CSC1CC(=O)N(c2ccc3c(c2)OCO3)C1=O (stereo not given) | -9% | 13µM* | -5% | -12% | 1% | 0%
Cc1nc2ccccn2c(=O)c1NC(=O)c1cccc(F)c1 | · | 4% | · | · | · | 4%
Cc1ccc(S(=O)(=O)Oc2cccc(/C=N/n3cnnc3)c2)cc1 | 0% | -9% | 3% | 12% | -24% | 4%
CN(N=O)c1ccc(/C=C\c2ccnc3ccccc23)cc1 | · | · | · | -11% | · | ·
SMILES | LmPK inh | Sm TGR block | RE007 growth inh | NS1 function inh | FBPA Giardia inh | TbPYK inhibitor
COc1ccc(-c2ccc(CCC(=O)O)o2)cc1 | -9% | 2.8µM* | -27% | -5% | 6% | ?
C=CCSC1=N/C(=C\c2ccsc2)C(=O)S1 | 5% | -28% | -25% | -55% | -4% | -1%
O=C1CSC(=S)N1/N=C/c1ccc(O)c(O)c1O | -21% | ? | -16% | 12% | 7.9µM* | ?
Cc1ccc(NC(=O)COC(=O)C(NS(=O)(=O)c2ccc(Cl)cc2)C(C)O)cc1C (stereo not given) | 6% | 45µM* | 28% | -6% | 1% | -10%
CSC1=NSC2=NC(=O)/C(=C\c3coc4ccccc4c3=O)C(=N)N12 | 5% | -23% | 28µM* | -10% | 7% | -8%
O=c1c2ccccc2nc2ccc(NCc3ccco3)nn12 | 2% | ? | 30% | -4% | -10% | 8%
COc1ccc(CCNC(=O)c2c(O)nc3ccccn3c2=O)cc1OC | · | -3% | · | · | · | 0%
CC(=O)Nc1ncc([N+](=O)[O-])s1 | · | · | · | · | · | 2%
COc1ccc(N=C2NC(=O)/C(=C/C=C/c3ccccc3)S2)cc1 | -4% | -6% | 5% | 5% | 1% | 1%
CN[C@H]1C[C@@H](N)[C@H](O)[C@@H](O[C@@H]2O[C@H](CO)[C@H](O)[C@@H]3O[C@]4(O[C@@H]23)O[C@H]([C@@H](N)CO)[C@H](O)[C@@H](O)[C@H]4O)[C@@H]1O | · | · | · | · | · | 6%
Cc1ccc(-c2cc(C(=O)N3CC(C)CC(C)C3)c3ccccc3n2)o1 (stereo not given) | 1% | 22µM* | 1% | -7% | 14% | ?
OC[C@@H]1O[C@@H](n2cnc3c(SCc4ccccc4)ncnc32)[C@@H](O)[C@H]1O | · | · | · | -6% | · | ·
Cc1ncoc1C(=O)Nc1ccccc1-c1ccccc1 | 2% | 1µM* | 10% | 1% | 5% | -6%
Cc1cc(N2CCCCC2)ccc1C=C1C(=O)N(C)C(=S)N(C)C1=O | -4% | 7.1µM* | -24% | 2% | -5% | ?
O=C(CN(Cc1ccco1)S(=O)(=O)c1cccs1)Nc1ccccc1C(F)(F)F | -3% | 20µM* | 4% | -4% | -2% | -12%
Cc1ccc(NC(=O)CC2SC3=NCCCN3C2=O)c(C)c1 (stereo not given) | -11% | 2.8µM* | ? | -74% | -24% | 9%
COC(=O)c1ccc(NC(=O)CCn2cnnn2)cc1 | · | 8% | · | · | · | 1%
Cc1nnc(SCC2=C(C(=O)O)N3C(=O)C(NC(=O)Cc4ccccc4)C3SC2)s1 (stereo not given) | · | 13µM* | -3% | · | · | -11%

High-throughput results from PubChem.
